Growth inhibition, inhibition and outcome data for 19 molecules are collected here from PubChem BioAssay.

A number with no mark means an inactive call. For some assays here: Potency and affinity values are given separately. Calls of active or inactive are those of the source. Unless noted, how the calls were made is not given here.

Assay [1] can be described thus: antimalarial activity against Dd2 strain (AID 2302;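 active means growth inhibition above 50% at the single 2 µM test dose, taken to imply half-maximal potency below 2 µM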;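 further: 0% = DMSO untreated growth and 100% = chloroquine plus artemisinin killed control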). The following applies: P. falciparum Dd2 in RBCs, LDH growth readout, 72 h; at 2 µM; hits give high values.
A short description of assay [2]: human hepatoma cell viability loss – ATP luminescence, cytotoxicity control for P. falciparum antimalarial project, primary screen (AID 2303;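 active means inhibition above 50%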;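 further: 0% = DMSO wells and 100% = digitonin-killed cells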). The following applies: HepG2 viability, 24-48 h, at 10 µM, hits give high values.
In assay [3] the target is L-lactate dehydrogenase (Plasmodium falciparum (isolate CDC / Honduras)) (UniProt Q27743). Briefly: PfLDH activity inhibition – cell lysate, 3D7 strain, counter-screen for P. falciparum growth inhibition project (AID 2304).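 Further: 0% = vehicle and 100% = reference inhibitor.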 Particulars: P. falciparum 3D7 crude extract, LDH APAD/NBT absorbance; at 2 µM; hits give high values. Background: The purpose of a counterscreen is to sort out artefacts and off-target activity.
Sequence of L-lactate dehydrogenase (Plasmodium falciparum (isolate CDC / Honduras)) (Q27743 whole entry, looked up): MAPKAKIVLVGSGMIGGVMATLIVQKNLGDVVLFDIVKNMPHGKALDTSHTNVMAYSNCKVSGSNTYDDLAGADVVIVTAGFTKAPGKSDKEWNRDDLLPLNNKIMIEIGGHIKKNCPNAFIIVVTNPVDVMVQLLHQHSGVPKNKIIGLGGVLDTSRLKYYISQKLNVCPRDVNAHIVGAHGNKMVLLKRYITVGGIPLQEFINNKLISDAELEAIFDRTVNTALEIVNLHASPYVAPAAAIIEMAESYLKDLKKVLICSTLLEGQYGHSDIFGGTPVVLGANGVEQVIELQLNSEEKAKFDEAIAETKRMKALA

Assay [4] is described as follows: inhibition of 3D7 malaria parasite growth – strain 3D7 (AID 2306).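 Further: 0% = DMSO wells and 100% = chloroquine plus artemisinin control wells.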 The following applies: P. falciparum 3D7 erythrocytic growth, LDH absorbance, 72 h; at 2 µM; hits give high values.
Assay [5] addresses Calcium-dependent protein kinase 1 (Plasmodium falciparum (isolate 3D7)) (UniProt P62344). The assay can be described thus: PfCDPK1 kinase inhibitors, biochemical, TCAMS library (AID 1159585; cut-off not given, nearly all actives have IC50 up to about 0.98 µM;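 further: inhibitors leave more ATP so luminescence rises with inhibition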). The following applies: recombinant PfCDPK1, Kinase-Glo ATP depletion luminescence.
The target in assay [6] is Plasmodium falciparum protein kinase 6 (PK6, PF3D7_1337100) (UniProt Q8IDW1). Briefly: PfPK6 kinase inhibitors, biochemical, TCAMS library (AID 1159586). Particulars: recombinant PfPK6, Kinase-Glo ATP depletion luminescence. A general note: Kinase-Glo measures the ATP left after a reaction by luminescence.
Sequence of Plasmodium falciparum protein kinase 6 (PK6, PF3D7_1337100) (Q8IDW1 1-305): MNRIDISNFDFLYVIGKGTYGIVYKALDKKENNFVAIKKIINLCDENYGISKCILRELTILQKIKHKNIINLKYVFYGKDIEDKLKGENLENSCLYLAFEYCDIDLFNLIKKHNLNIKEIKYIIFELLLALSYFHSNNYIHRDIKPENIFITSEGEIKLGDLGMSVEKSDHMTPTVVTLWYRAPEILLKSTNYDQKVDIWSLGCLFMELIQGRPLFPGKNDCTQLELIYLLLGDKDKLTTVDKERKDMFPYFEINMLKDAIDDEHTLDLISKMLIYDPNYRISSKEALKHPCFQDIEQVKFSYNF
Assay [7] addresses Protein kinase 7 (PK7), Plasmodium falciparum 3D7 (PF3D7_0213400) (UniProt Q7YTF7). The assay can be described thus: inhibition of Plasmodium PK7 catalytic activity – biochemical, TCAMS antimalarial set, Kinase-Glo luminescence (AID 1159587). Particulars: recombinant PfPK7, Kinase-Glo ATP depletion luminescence.
The target of assay [8] is Calcium-dependent protein kinase 4 (Plasmodium falciparum (isolate 3D7)) (UniProt Q8IBS5). Briefly: PfCDPK4 kinase inhibitors, biochemical, TCAMS library (AID 1159588; cut-off not given, nearly all actives have IC50 up to about 0.91 µM). The following applies: recombinant PfCDPK4, Kinase-Glo ATP depletion luminescence.
Sequence of Calcium-dependent protein kinase 4 (Plasmodium falciparum (isolate 3D7)) (Q8IBS5 whole entry, looked up): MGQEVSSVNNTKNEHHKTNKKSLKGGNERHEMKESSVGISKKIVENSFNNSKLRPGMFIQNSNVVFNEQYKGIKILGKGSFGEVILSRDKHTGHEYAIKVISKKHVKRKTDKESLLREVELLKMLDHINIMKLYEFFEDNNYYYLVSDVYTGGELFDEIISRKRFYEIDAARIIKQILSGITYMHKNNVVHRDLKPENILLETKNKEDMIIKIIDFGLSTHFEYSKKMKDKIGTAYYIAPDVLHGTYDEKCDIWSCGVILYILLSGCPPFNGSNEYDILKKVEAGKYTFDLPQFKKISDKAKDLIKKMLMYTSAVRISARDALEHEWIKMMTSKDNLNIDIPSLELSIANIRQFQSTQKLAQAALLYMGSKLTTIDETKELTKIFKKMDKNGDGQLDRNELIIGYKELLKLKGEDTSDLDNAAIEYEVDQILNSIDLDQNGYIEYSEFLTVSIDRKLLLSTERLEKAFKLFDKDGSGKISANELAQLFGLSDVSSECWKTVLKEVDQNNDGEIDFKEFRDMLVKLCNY

Sequence of Protein kinase 7 (PK7), Plasmodium falciparum 3D7 (PF3D7_0213400) (Q7YTF7 1-343): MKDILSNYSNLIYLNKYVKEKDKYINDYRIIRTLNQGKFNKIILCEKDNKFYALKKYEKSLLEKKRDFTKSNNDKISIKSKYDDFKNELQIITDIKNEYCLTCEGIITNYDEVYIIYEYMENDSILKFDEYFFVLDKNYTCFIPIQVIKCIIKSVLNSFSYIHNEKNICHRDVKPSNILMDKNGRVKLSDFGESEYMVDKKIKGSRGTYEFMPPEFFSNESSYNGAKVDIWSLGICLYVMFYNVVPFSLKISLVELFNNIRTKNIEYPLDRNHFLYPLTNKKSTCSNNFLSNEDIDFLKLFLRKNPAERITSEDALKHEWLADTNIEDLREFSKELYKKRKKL
Sequence of Calcium-dependent protein kinase 1 (Plasmodium falciparum (isolate 3D7)) (P62344 whole entry, looked up): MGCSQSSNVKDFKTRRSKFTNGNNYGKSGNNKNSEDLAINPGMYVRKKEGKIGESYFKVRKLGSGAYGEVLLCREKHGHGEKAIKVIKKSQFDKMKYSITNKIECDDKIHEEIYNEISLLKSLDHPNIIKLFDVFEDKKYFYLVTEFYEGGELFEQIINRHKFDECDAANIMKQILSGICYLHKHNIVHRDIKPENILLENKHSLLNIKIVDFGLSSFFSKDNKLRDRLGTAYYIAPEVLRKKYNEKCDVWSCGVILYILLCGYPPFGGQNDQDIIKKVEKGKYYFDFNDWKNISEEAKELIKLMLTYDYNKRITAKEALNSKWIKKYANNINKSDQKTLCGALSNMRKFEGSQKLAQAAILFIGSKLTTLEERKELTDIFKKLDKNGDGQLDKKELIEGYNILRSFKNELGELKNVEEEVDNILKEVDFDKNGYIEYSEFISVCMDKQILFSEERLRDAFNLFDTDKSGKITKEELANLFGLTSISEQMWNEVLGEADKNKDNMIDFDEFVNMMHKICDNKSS

What is called inhibition is the relative decrease from the control value, in per cent. Turning to `CC(=O)c1cccc2c(NC(=O)Nc3ccc4nccc(N5CCN(C)CC5)c4c3)cccc12`, the growth inhibition was 94% (active) in assay [1] and 99% (active) in assay [4]. Also, the values for the inhibition in assay [2] and in assay [3] were 13% and -3%, respectively. The result in assay [5], in assay [6], in assay [7] and in assay [8] was inactive.

For `Cc1nc2nc(N)nc(N)c2c(C)c1Cc1cccc(C(F)(F)F)c1`, the growth inhibition in assay [1] was 23%; in assay [4], 89% (active). For the same molecule, the inhibition was 65% (active) in assay [2] and -2% in assay [3]. For the same molecule, the result in assay [5], in assay [6], in assay [7] and in assay [8] was inactive.

With `CC1(C)N=C(N)N=C(N)N1OCCCc1cccc(C(F)(F)F)c1`, the growth inhibition in assay [1] and in assay [4] was 95% (active) each time. Further, the values for the inhibition in assay [2] and in assay [3] were 62% (active) and -3%, respectively. The outcome in assay [5], in assay [6], in assay [7] and in assay [8] was inactive.

For `Cc1cccc2[nH]c(-c3ccc(-c4ccc(CNCc5ccc(CN)cc5)cc4)s3)nc12`, the figures for the growth inhibition in assay [1] and in assay [4] were 85% (active) and 101% (active), respectively. Further, the inhibition in assay [2] was 4%; in assay [3] it was -8%. Further, the result in assay [5], in assay [6], in assay [7] and in assay [8] was inactive.

For `Cc1ccc(CNC(=O)[C@H](Cc2ccccc2)Nc2cc(C)nc(Nc3ccccc3)n2)cc1`, the figures for the growth inhibition in assay [1] and in assay [4] were 91% (active) and 101% (active), respectively. Besides, the inhibition in assay [2] was 16%; in assay [3], 1%. In addition, the outcome in assay [5], in assay [6], in assay [7] and in assay [8] was inactive.

On to `CC(C)C[C@H](NC(=O)c1ccc(OCCN2CCOCC2)cc1)C(=O)N[C@H](/C=N/N(C)C(=O)c1ccccc1)CCc1ccccc1`, for which the growth inhibition in assay [1] was 72% (active); in assay [4], 91% (active). The figures for the inhibition in assay [2] and in assay [3] were 8% and 1%, respectively. The outcome in assay [5], in assay [6], in assay [7] and in assay [8] was inactive.

In the case of `CC(=O)NCCNCc1cccc(C(=O)NCc2cccc(C(F)(F)F)c2)c1`, the results for the growth inhibition in assay [1] and in assay [4] were -2% and 95% (active), respectively. Also, the inhibition in assay [2] and in assay [3] was 1% each time. Further, the result in assay [5], in assay [6], in assay [7] and in assay [8] was inactive.

As for `CCn1c(C)cc(C=C2SC(=Nc3ccccc3)NC2=O)c1C`, the values for the growth inhibition in assay [1] and in assay [4] were 87% (active) and 90% (active), respectively. For the same molecule, the inhibition in assay [2] was 27%; in assay [3], 3%. In addition, the outcome in assay [5], in assay [6], in assay [7] and in assay [8] was inactive.

For the molecule `Cc1cc2nc(-c3ccc(C(=O)NCc4cccc(C(F)(F)F)c4)cc3)[nH]c2cc1C`, the growth inhibition in assay [1] is 34%; in assay [4], 98% (active). Also, the inhibition in assay [2] was 4%; in assay [3] it was -9%. Also, the outcome in assay [5], in assay [6], in assay [7] and in assay [8] was inactive.

Consider `CC(=O)Nc1ccc(C(=O)Nc2ccc(-c3cccc(-c4nc5ccccc5[nH]4)c3)cc2)cn1`, for which the figures for the growth inhibition in assay [1] and in assay [4] were 84% (active) and 99% (active), respectively. In addition, the figures for the inhibition in assay [2] and in assay [3] were 34% and 2%, respectively. Further, the outcome in assay [5], in assay [6], in assay [7] and in assay [8] was inactive.

With `CC(=Nc1ccc(Cl)c(Cl)c1)N(C)C`, the figures for the growth inhibition in assay [1] and in assay [4] were 0% and 98% (active), respectively. Moreover, the results for the inhibition in assay [2] and in assay [3] were -6% and 2%, respectively. The outcome in assay [5], in assay [6], in assay [7] and in assay [8] was inactive.

On to `COc1c(C2CCN(CCCCNC(=O)C=Cc3cc4cc(Cl)ccc4o3)CC2)ccc2c1CCCC2`, for which the growth inhibition in assay [1] was 19%; in assay [4], 87% (active). For the same molecule, the inhibition in assay [2] is 33%; in assay [3], 2%. Moreover, the result in assay [5], in assay [6], in assay [7] and in assay [8] was inactive.

Turning to `CCCCCCN1CCCN(Cc2ccc(C(=O)Nc3ccc(Cl)cc3)cc2)CC1`, the growth inhibition is 54% (active) in assay [1] and 89% (active) in assay [4]. The inhibition in assay [2] was 50% (active); in assay [3], 3%. The outcome in assay [5], in assay [6], in assay [7] and in assay [8] was inactive.

`Cc1ccc2nc(C)cc(NN=Cc3ccc([N+](=O)[O-])o3)c2c1`: the growth inhibition in assay [1] was 99% (active); in assay [4] it was 101% (active). Besides, the inhibition in assay [2] is 15%; in assay [3], -4%. Also, the outcome in assay [5], in assay [6], in assay [7] and in assay [8] was inactive.

Regarding `CN(C)CCN(C)Cc1ccc(-c2cccc(-c3nc4ccccc4[nH]3)c2)cc1`, the growth inhibition is 78% (active) in assay [1] and 101% (active) in assay [4]. For the same molecule, the inhibition in assay [2] was 46%; in assay [3], -1%. Besides, the outcome in assay [5], in assay [6], in assay [7] and in assay [8] was inactive.

With `Cc1[nH]c(C)c(-c2ccc(-c3ccc(C#N)cc3)nc2)c(=O)c1Br`, the growth inhibition is 87% (active) in assay [1] and 97% (active) in assay [4]. Further, the inhibition in assay [2] was 5%; in assay [3] it was 7%. The outcome in assay [5], in assay [6], in assay [7] and in assay [8] was inactive.

Take `CCC1(CC)C(=O)N=C(N2CCCCC2)N(C)C1=O`: the growth inhibition in assay [1] is 66% (active); in assay [4], 89% (active). Besides, the values for the inhibition in assay [2] and in assay [3] were -4% and 1%, respectively. Moreover, the result in assay [5], in assay [6], in assay [7] and in assay [8] was inactive.

As for `O=C1COc2ccc(CNC3CCC(O)(CCc4ccnc5cc6c(cc45)OCCO6)CC3)nc2N1` (configuration not stated), the results for the growth inhibition in assay [1] and in assay [4] were -1% and 92% (active), respectively. The inhibition in assay [2] is -5%; in assay [3], -6%. Further, the result in assay [5], in assay [6], in assay [7] and in assay [8] was inactive.

In the case of `Clc1ccccc1/C=C/c1cncnc1Nc1ccc2nc(Cc3ccccc3)[nH]c2c1`, the growth inhibition in assay [1] was 26%; in assay [4], 96% (active). The inhibition in assay [2] was 4%; in assay [3], -1%. The outcome in assay [5], in assay [6], in assay [7] and in assay [8] was inactive.
